Several values for one entry are separate records, joined by “and”; a condition that tells them apart may be missing. Identical values can stand only once. Inconclusive results are not listed. More than one record can exist for a structure, and the calls need not agree. Activity calls are given as the source filed them. Rule for the calls, unless noted: active = hit-call score of the fitted dose curve at least 0.9, where 1 is the maximum; inconclusive = response in the unintended direction; inactive = score below 0.9.
Key:
[1] = CPHEA_Stoker_NIS_Cytotoxicity: Cytotoxicity Assessment for CPHEA's Radioactive Iodide Uptake (RAIU) Assay for Sodium/Iodide Symporter (NIS) Inhibition, Stoker and Laws Labs (AID 2283897)
Outline: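 hNIS-HEK293T-EPA cells, human NIS expressed in HEK293T, treated 2 h with chemicals (0.001–100 uM, 0.5% final DMSO). ATP content read by CellTiter-Glo luminescence; loss of signal analysed relative to DMSO.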

[2] = system: Sodium/Iodide Symporter (NIS), SLC5A5 (gene 6528); test: CPHEA_Stoker_NIS_Inhibition_RAIU: CPHEA's Radioactive Iodide Uptake (RAIU) Assay for Sodium/Iodide Symporter (NIS) Inhibition, Stoker and Laws Labs (AID 2283841)
Outline: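 hNIS-HEK293T-EPA cells incubated 2 h at room temperature with compound (0.001–100 uM, 0.5% DMSO) and 329 pM final 125I in HBSS/10 mM HEPES, pH 7.4. Intracellular 125I counted; normalised to DMSO maximal uptake, triplicate, three biological replicates.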

[3] = target: mouse Peroxisome Proliferator-activated Receptor gamma (PPARg), Pparg (gene 19016) (UniProt P37238); test: ATG_mPPARg_XSP2: Attagene TRANS-FACTORIAL Multi-Species (XSP2) HepG2 Assay for mouse Peroxisome Proliferator-activated Receptor gamma (PPARg) (AID 2283830);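 note: hits are gains in reporter mRNA above DMSO so AC50 marks activation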
Outline: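 Multiplexed TRANS reporter readout: after 24 h chemical exposure of transfected HepG2 cells (with 3 nM 6-alpha-fluorotestosterone, 1.5 nM norgestrel present), RNA reverse-transcribed, amplified, 6-FAM-labelled and resolved by capillary electrophoresis; mouse PPARg-Gal4 induction scored against DMSO.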

[4] = target: zebrafish Thyroid Hormone Receptor alpha (TRa), thraa (gene 30670) (UniProt Q98867); test: ATG_zfTRa_XSP2: Attagene TRANS-FACTORIAL Multi-Species (XSP1) HepG2 Assay for zebrafish Thyroid Hormone Receptor alpha (TRa) (AID 2283832);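 note: actives raise zebrafish TRa-Gal4 reporter transcript above DMSO baseline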
Outline: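 Multiplexed TRANS reporter format in HepG2; the medium also contained 3 nM 6-alpha-fluorotestosterone and 1.5 nM norgestrel. Reporter mRNA after 24 h read by RT-PCR and capillary electrophoresis, scored as induction over DMSO.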

[5] = system: zebrafish Peroxisome Proliferator-activated Receptor gamma (PPARg), gene 557037; test: ATG_zfPPARg_XSP2: Attagene TRANS-FACTORIAL Multi-Species (XSP2) HepG2 Assay for zebrafish Peroxisome Proliferator-activated Receptor gamma (PPARg) (AID 2283833);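 note: actives increase reporter signal over DMSO so AC50 reflects activation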
Outline: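 HepG2 cells transiently transfected with GAL4-UAS reporter units expressing a zebrafish PPARg–GAL4 chimera; compound exposure 24 h. Reporter mRNA quantified by RT-PCR with fluorescent labelling and capillary electrophoresis; gain of signal fitted relative to DMSO baseline.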

[6] = system: turtle Thyroid Hormone Receptor, alpha (TRa), gene 101949057; test: ATG_trTRa_XSP2: Attagene TRANS-FACTORIAL Multi-Species (XSP1) HepG2 Assay for turtle Thyroid Hormone Receptor, alpha (TRa) (AID 2283834);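 note: hits raise reporter mRNA over the DMSO baseline so AC50 marks activators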
Outline: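 HepG2 cells transiently transfected with multiplexed GAL4-UAS reporter units expressing chimeric NR-Gal4 proteins were dosed for 24 hours. Reporter mRNA was quantified by RT-PCR with 6-FAM labelling and capillary electrophoresis, gain of signal scored against DMSO.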

[7] = ATG_M_61_XSP2: Attagene TRANS-FACTORIAL Multi-Species (XSP2) HepG2 Assay for M61 Transcription Factor (Internal Marker) (AID 2283835; active = hit-call score of the fitted dose curve at least 0.9, where 1 is the maximum; inactive = score below 0.9;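 note: reporter mRNA of an internal background marker read by RT-PCR and capillary electrophoresis; active means a rise in signal above the DMSO baseline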)
Outline: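 Signal was mRNA induction detected as fluorescence after RT-PCR and capillary electrophoresis, analysed in the gain direction with DMSO as baseline. HepG2 cells transiently carrying reporter constructs received chemicals for 24 h.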

[8] = target: zebrafish Thyroid Hormone Receptor beta (TRb), thrb (gene 30607) (UniProt Q9PVE4); test: ATG_zfTRb_XSP2: Attagene TRANS-FACTORIAL Multi-Species (XSP1) HepG2 Assay for zebrafish Thyroid Hormone Receptor beta (TRb) (AID 2283836)
Outline: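 Multiplexed trans-activation in HepG2 cells, 24 h treatment, with reporter mRNA read by RT-PCR and capillary electrophoresis. Gain-of-signal against DMSO.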

[9] = target: frog Thyroid hormone Receptor alpha (TRa), thra-a (gene 397942) (UniProt P15204); test: ATG_frTRa_XSP2: Attagene TRANS-FACTORIAL Multi-Species (XSP2) HepG2 Assay for frog Thyroid hormone Receptor alpha (TRa) (AID 2283839)
Outline: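 HepG2 cells transiently transfected with multiplexed GAL4-UAS reporter units expressing chimeric frog TRα-Gal4; reporter mRNA read 24 h after dosing by RT-PCR, FAM-labelled primer extension, HpaI digest and capillary electrophoresis. Gain of signal fitted versus DMSO.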

[10] = target: human Thyroid hormone Receptor beta (TRb), THRB (gene 7068) (UniProt P10828); test: ATG_hTRb_XSP2: Attagene TRANS-FACTORIAL Multi-Species (XSP2) HepG2 Assay for human Thyroid hormone Receptor beta (TRb) (AID 2283840);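 note: actives raise reporter mRNA so potency reflects agonist-like gain of signal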
Outline: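 HepG2 cells were transiently transfected with GAL4-UAS multiplexed reporter units expressing chimeric NR-Gal4 proteins, dosed 24 h; reporter mRNA was quantified by RT-PCR, fluorescent labeling, HpaI digestion and capillary electrophoresis, fitted for gain of signal versus DMSO.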

[11] = target: human Thyroid hormone Receptor alpha (TRa), THRA (gene 7067) (UniProt P10827); test: ATG_hTRa_XSP2: Attagene TRANS-FACTORIAL Multi-Species (XSP2) HepG2 Assay for human Thyroid hormone Receptor alpha (TRa) (AID 2283838)
Outline: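 Gain-of-signal in reporter mRNA, relative to DMSO, after 24 h dosing of transfected HepG2; quantitation by RT-PCR fragment analysis on capillary electrophoresis.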

[12] = CEETOX_H295R_11DCORT_noMTC: CeeTox H295R High-throughput Steroidogenesis Assay for 11-Deoxycortisol (11DCORT), maximum tolerated concentration (MTC) filtered results only (AID 2283911; active = hit-call score of the fitted dose curve at least 0.9, where 1 is the maximum; inactive = score below 0.9); conditions: actives raise or lower the signal
Outline: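 HPLC-MS/MS read-out of 11-deoxycortisol after MTBE extraction of H295R medium. Cells: forskolin 10 uM pre-stimulation 48 h, chemical 48 h, 0.1% DMSO final. Bidirectional fit vs DMSO baseline; no MTC filtering.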

[13] = CEETOX_H295R_OHPREG_noMTC: CeeTox H295R High-throughput Steroidogenesis Assay for OH-Pregnenolone (OHPREG), maximum tolerated concentration (MTC) filtered results only (AID 2283912; active = hit-call score of the fitted dose curve at least 0.9, where 1 is the maximum; inactive = score below 0.9); conditions: actives raise or lower the signal
Outline: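 Readout is HPLC-MS/MS quantification of 17alpha-hydroxypregnenolone released by forskolin-stimulated H295R cells over 48 h of chemical exposure, DMSO as baseline.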

[14] = CEETOX_H295R_OHPROG_noMTC: CeeTox H295R High-throughput Steroidogenesis Assay for OH-Progesterone (OHPROG), maximum tolerated concentration (MTC) filtered results only (AID 2283914; active = hit-call score of the fitted dose curve at least 0.9, where 1 is the maximum; inactive = score below 0.9); conditions: actives raise or lower the signal
Outline: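 Analysis uses all tested concentrations, without maximum-tolerated-concentration screening by MTT. H295R cells, forskolin-primed (10 uM, 48 h), receive chemical for 48 h; hormone in medium measured by HPLC-MS/MS, with bidirectional curve fitting against DMSO.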

[15] = CEETOX_H295R_CORTISOL_noMTC: CeeTox H295R High-throughput Steroidogenesis Assay for Cortisol, maximum tolerated concentration (MTC) filtered results only (AID 2283916; active = hit-call score of the fitted dose curve at least 0.9, where 1 is the maximum; inactive = score below 0.9); conditions: actives raise or lower the signal
Outline: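 H295R adrenal cells were pre-stimulated 48 h with 10 uM forskolin, then exposed 48 h to test chemical in 0.1% DMSO. Medium cortisol was measured by MTBE extraction and HPLC-MS/MS; bidirectional fit versus DMSO, concentrations not MTC-filtered.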

[16] = CEETOX_H295R_CORTIC_noMTC: CeeTox H295R High-throughput Steroidogenesis Assay for Corticosterone (CORTIC), maximum tolerated concentration (MTC) filtered results only (AID 2283917; active = hit-call score of the fitted dose curve at least 0.9, where 1 is the maximum; inactive = score below 0.9); conditions: actives raise or lower the signal
Outline: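 Forskolin-stimulated (10 uM, 48 h) H295R cells are dosed 48 h with chemical in DMSO (0.1% final); corticosterone change is quantified by HPLC-MS/MS and fitted bidirectionally against DMSO, unfiltered for MTT-derived MTC.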

[17] = CEETOX_H295R_DOC_noMTC: CeeTox H295R High-throughput Steroidogenesis Assay for DOC, maximum tolerated concentration (MTC) filtered results only (AID 2283918; active = hit-call score of the fitted dose curve at least 0.9, where 1 is the maximum; inactive = score below 0.9); conditions: actives raise or lower the signal
Outline: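 H295R cells prestimulated 48 h with 10 uM forskolin, then exposed 48 h to test chemical (0.1% DMSO final). Medium 11-deoxycorticosterone extracted with MTBE, quantified by HPLC-MS/MS; bidirectional fit versus DMSO, concentrations not MTC-filtered.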

[18] = target: Nuclear receptor subfamily 1 group I member 2 (Mus musculus) (UniProt O54915); test: ATG_mPXR_XSP2: Attagene TRANS-FACTORIAL Multi-Species (XSP1) HepG2 Assay for mouse Pregnane X Receptor (PXR) (AID 2283831)
Outline: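 HepG2 cells transiently transfected with GAL4-UAS reporter units expressing chimeric NR-GAL4 proteins; reporter mRNA measured 24 h after dosing by RT-PCR with 6-FAM labelling and capillary electrophoresis, gain of signal relative to DMSO.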

[19] = ATG_XTT_Cytotoxicity_XSP2: Cytotoxicity Assessment in the Attagene TRANS-FACTORIAL Multi-Species (XSP2) HepG2 Assay (AID 2283837)
Outline: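 XTT-based cell number read-out in human HepG2 liver cells carrying transfected reporter units, measured 24 h after chemical dosing. Activity is signal loss versus DMSO baseline.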

Chain of zebrafish Thyroid Hormone Receptor alpha (TRa), thraa (gene 30670) (Q98867 whole entry, looked up, the tested form may be a part): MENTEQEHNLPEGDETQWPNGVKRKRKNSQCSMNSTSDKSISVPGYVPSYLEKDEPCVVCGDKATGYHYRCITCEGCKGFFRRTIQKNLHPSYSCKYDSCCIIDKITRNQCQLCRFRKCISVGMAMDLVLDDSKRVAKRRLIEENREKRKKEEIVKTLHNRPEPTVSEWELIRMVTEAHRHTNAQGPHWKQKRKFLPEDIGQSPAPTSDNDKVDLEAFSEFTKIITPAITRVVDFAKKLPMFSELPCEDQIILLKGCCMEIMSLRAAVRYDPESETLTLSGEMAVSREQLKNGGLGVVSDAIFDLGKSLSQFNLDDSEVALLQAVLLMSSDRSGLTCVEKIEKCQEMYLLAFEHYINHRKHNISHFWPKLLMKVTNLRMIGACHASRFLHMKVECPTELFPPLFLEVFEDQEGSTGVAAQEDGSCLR
Chain of frog Thyroid hormone Receptor alpha (TRa), thra-a (gene 397942) (P15204 whole entry, looked up, the tested form may be a part): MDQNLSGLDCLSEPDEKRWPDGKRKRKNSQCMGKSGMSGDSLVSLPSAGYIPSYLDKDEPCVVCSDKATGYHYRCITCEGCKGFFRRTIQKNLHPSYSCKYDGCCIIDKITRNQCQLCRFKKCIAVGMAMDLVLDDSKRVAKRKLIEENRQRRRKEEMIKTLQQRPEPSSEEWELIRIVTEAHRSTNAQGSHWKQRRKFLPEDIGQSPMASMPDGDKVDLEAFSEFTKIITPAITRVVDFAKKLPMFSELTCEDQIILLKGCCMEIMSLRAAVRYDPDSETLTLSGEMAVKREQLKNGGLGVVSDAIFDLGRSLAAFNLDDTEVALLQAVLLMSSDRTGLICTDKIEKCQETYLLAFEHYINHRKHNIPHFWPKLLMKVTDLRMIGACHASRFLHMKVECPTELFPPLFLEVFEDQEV
Chain of human Thyroid hormone Receptor beta (TRb), THRB (gene 7068) (P10828 whole entry, looked up, the tested form may be a part): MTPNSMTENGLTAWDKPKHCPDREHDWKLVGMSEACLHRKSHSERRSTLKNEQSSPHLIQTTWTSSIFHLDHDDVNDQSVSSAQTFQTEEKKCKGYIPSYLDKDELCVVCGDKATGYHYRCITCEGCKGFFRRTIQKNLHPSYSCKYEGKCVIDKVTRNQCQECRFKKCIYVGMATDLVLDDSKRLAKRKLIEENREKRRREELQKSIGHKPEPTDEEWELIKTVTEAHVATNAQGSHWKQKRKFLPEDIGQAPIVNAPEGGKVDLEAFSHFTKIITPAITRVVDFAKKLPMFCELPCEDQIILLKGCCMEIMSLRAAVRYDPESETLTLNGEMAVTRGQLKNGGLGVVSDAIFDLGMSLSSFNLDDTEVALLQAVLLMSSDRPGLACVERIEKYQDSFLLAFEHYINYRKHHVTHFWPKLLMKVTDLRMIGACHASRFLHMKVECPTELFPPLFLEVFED
Chain of zebrafish Thyroid Hormone Receptor beta (TRb), thrb (gene 30607) (Q9PVE4 whole entry, looked up): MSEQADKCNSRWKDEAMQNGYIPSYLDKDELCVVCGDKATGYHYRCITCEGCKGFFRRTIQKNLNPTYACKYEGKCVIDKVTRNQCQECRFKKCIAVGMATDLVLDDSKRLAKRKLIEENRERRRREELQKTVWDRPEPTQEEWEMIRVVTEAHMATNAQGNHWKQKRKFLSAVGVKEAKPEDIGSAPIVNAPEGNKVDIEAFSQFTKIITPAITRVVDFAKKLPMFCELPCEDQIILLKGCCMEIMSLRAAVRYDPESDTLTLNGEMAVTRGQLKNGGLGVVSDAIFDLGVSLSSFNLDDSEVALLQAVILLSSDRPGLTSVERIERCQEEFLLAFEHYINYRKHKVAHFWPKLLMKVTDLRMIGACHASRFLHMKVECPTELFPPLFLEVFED
Chain of human Thyroid hormone Receptor alpha (TRa), THRA (gene 7067) (P10827 whole entry, looked up, the tested form may be a part): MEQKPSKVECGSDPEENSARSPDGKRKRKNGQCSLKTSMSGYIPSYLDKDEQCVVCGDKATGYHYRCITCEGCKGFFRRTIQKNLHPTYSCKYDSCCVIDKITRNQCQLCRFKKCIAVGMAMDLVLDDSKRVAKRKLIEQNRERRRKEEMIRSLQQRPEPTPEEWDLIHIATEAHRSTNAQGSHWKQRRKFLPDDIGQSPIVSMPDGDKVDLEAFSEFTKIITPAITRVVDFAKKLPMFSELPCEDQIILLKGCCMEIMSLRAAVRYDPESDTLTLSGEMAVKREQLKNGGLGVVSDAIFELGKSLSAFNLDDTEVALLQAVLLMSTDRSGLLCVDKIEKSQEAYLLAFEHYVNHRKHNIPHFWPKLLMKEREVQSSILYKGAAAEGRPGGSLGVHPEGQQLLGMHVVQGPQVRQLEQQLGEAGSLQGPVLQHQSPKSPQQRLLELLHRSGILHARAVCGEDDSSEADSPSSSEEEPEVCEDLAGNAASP
Chain of Nuclear receptor subfamily 1 group I member 2 (Mus musculus) (O54915 whole entry, looked up, the tested form may be a part): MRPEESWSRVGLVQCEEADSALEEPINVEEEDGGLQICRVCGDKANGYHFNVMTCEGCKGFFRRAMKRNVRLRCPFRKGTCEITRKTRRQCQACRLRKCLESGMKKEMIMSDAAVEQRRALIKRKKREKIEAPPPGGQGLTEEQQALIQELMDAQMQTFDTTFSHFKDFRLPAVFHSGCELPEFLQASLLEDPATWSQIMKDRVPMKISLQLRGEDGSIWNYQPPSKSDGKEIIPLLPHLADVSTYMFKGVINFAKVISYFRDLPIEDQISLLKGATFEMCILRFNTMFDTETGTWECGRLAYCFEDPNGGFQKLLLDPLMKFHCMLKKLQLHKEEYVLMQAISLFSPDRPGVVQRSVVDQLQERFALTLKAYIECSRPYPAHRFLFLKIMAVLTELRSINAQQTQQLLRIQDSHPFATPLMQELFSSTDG
Chain of mouse Peroxisome Proliferator-activated Receptor gamma (PPARg), Pparg (gene 19016) (P37238 whole entry, looked up, the tested form may be a part): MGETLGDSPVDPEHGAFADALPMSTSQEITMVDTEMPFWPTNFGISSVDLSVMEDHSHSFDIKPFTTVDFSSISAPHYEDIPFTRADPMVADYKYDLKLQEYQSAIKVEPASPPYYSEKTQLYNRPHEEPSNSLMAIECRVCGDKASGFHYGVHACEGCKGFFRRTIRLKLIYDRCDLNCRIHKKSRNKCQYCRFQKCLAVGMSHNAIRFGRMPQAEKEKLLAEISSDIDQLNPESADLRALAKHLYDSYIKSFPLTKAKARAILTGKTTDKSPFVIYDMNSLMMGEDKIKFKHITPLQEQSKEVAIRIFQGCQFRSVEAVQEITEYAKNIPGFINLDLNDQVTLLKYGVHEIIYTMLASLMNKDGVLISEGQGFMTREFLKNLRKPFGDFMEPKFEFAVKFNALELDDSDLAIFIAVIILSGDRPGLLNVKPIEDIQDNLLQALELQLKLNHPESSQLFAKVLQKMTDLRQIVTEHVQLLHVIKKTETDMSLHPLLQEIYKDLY

CCOP(=S)(OCC)SCSC(C)(C)C
outcome [1]: inactive

CCC(C)(c1ccc(O)cc1)c1ccc(O)cc1
outcome [2]: inactive
outcome [1]: inactive

ClC1=C(Cl)[C@]2(Cl)[C@@H]3[C@@H](Cl)[C@H]4O[C@H]4[C@@H]3C1(Cl)C2(Cl)Cl
outcome [2]: inactive
outcome [1]: inactive

CCCCCCCCCC[N+](C)(C)CCCCCCCCCC
outcome [2]: inactive
outcome [1]: inactive

CC(c1ccc(O)cc1)(c1ccc(O)cc1)c1ccc(O)cc1
outcome [3]: inactive
outcome [4]: inactive
outcome [5]: inactive
outcome [6]: inactive
outcome [7]: inactive
outcome [8]: inactive
outcome [9]: inactive
outcome [10]: inactive

C[C@]12CCC(=O)C=C1CC[C@@H]1[C@@H]2CC[C@@]2(C)[C@H]1CC[C@]2(C)O
outcome [6]: inactive
outcome [7]: inactive
outcome [11]: inactive
outcome [10]: inactive

Cc1cccc(C)c1N
outcome [2]: inactive
outcome [1]: inactive

CCSC(=O)N(CC)C1CCCCC1
outcome [2]: inactive
outcome [1]: inactive

Oc1c(Cl)c(Cl)c(Cl)c(Cl)c1Cl
outcome [1]: inactive
outcome [12]: inactive
outcome [13]: inactive
outcome [14]: inactive
outcome [15]: inactive
outcome [16]: inactive
outcome [17]: inactive

O=NN(c1ccccc1)c1ccccc1
outcome [2]: inactive
outcome [1]: inactive

Cc1cc(-c2ccc(N)c(C)c2)ccc1N
AC50 [3]: 27.7 µM (active) and 55.5 µM (active)
outcome [3]: inactive
AC50 [18]: 5.2 µM (active)
outcome [18]: inactive
outcome [4]: inactive
AC50 [5]: 10.8 µM (active)
outcome [5]: inactive
outcome [6]: inactive
outcome [8]: inactive
outcome [19]: inactive
outcome [11]: inactive
outcome [9]: inactive
outcome [10]: inactive

CCCCCCOC(=O)c1ccccc1C(=O)OCCCCCC
outcome [12]: inactive
outcome [13]: inactive
outcome [14]: inactive
outcome [15]: inactive
outcome [16]: inactive
outcome [17]: inactive

O=C(O)C(F)(F)C(F)(F)C(F)(F)C(F)(F)C(F)(F)F
outcome [2]: inactive

O=C(O)C(F)(F)C(F)(F)C(F)(F)C(F)(F)C(F)(F)C(F)(F)C(F)(F)C(F)(F)C(F)(F)F
AC50 [2]: 12.8 µM (active)
outcome [2]: inactive
outcome [1]: inactive
outcome [12]: inactive
outcome [13]: inactive
outcome [14]: inactive
outcome [15]: inactive
outcome [16]: inactive
outcome [17]: inactive

O=S(=O)(O)C(F)(F)C(F)(F)C(F)(F)C(F)(F)C(F)(F)C(F)(F)F
AC50 [2]: 23.3 µM (active) and 7.48 µM (active) and 2.33 µM (active)
outcome [1]: inactive

C[C@]12CCC(=O)C=C1CC[C@@H]1[C@@H]2CC[C@]2(C)C(=O)CC[C@@H]12
outcome [18]: inactive
outcome [6]: inactive
outcome [7]: inactive
outcome [8]: inactive
outcome [11]: inactive
outcome [9]: inactive
outcome [10]: inactive

c1cc2ccc3cccc4ccc(c1)c2c34
AC50 [3]: 27.9 µM (active)
outcome [3]: inactive
AC50 [18]: 19.6 µM (active) and 15 µM (active)
outcome [4]: inactive
outcome [5]: inactive
outcome [6]: inactive
outcome [8]: inactive
outcome [19]: inactive
outcome [11]: inactive
outcome [9]: inactive
outcome [10]: inactive

Reference: PubChem BioAssay (EPA / NIEHS)
